This is an account of results in PubChem BioAssay (EPA / NIEHS).

For orientation: AC50 means the concentration giving half of the maximal activity seen.

Read-out in experiment [1]: CD69, CD69 (gene 969)
As to the kind of experiment: BSK_LPS_CD69: BioMAP Diversity Plus: LPS Assay for CD69 Biomarker Activity (AID 2284303). The settings on record: primary human HUVEC with PBMC. The method, boiled down: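 Human umbilical vein endothelial cells co-cultured with PBMC under LPS stimulation, chemical exposure 24 h; cell-surface CD69 measured by ELISA and fitted in the positive direction versus DMSO.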

Experiment [2] has as its system IYD (gene 389434). Put plainly: CCTE_GLTED_hIYD: CCTE's human Iodotyrosine Deiodinase (xIYD) Inhibition Assay, Great Lakes Toxicology and Ecology Division (GLTED) Lab (AID 2284317; active = hit-call score of the fitted dose curve at least 0.9, where 1 is the maximum;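 note: cell-free human IYD enzyme made in baculovirus insect cells; iodide freed from monoiodotyrosine measured by cerium arsenite color change at 420 nm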). The method, boiled down: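 hIYD: baculovirus-expressed human IYD deiodinated monoiodotyrosine for 3 h with test chemical; free iodide was measured by Sandell-Kolthoff absorbance at 420 nm and normalized to MNT and DMSO/NaOH controls.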

A short description of experiment [3]: CCTE_Mundy_HCI_iCellGluta_NOG_NeuriteLength: CCTE's Neurite Outgrowth Assay in iCellGluta cells for Neurite Length, Mundy Lab (AID 2284318; active = hit-call score of the fitted dose curve at least 0.9, where 1 is the maximum). The gist of the method: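 Automated high-content imaging of betaIII-tubulin (Alexa Fluor-488) and Hoechst-stained cells gave neurite length, normalized to the DMSO baseline.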
Experiment [4] can be described thus: CCTE_Deisenroth_5AR_NBTE_donor: CCTE's 5alpha-reductase NanoBRET Target Engagement Assay […], Deisenroth Lab (AID 2284319). The note with it: actives raise or lower the signal. The method, boiled down:
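Donor NanoLuc luminescence at 460-20 nm is the read-out, serving artifact detection. Transiently expressed SRD5A2-NanoLuc in HEK293T; 5 h total chemical exposure, testosterone tracer added for the final 2 h; fitting bidirectional relative to DMSO baseline.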
(In general: In BRET a luciferase serves as donor, and the signal depends on an acceptor being close.)

“And” between values parts separate entries of the source, which are not always exact repeats. Equal values may be shown once. Results filed as inconclusive are left out. More than one record can exist for a structure, and the calls need not agree. The source made the active and inactive calls. Rule for the calls, unless noted: active = hit-call score of the fitted dose curve at least 0.9, where 1 is the maximum; inactive = score below 0.9.

On to `O=C(O)C(F)(F)C(F)(F)C(F)(F)C(F)(F)C(F)(F)C(F)(F)C(F)(F)C(F)(F)C(F)(F)C(F)F`, for which the AC50 in experiment [1] is 37.8 µM (active) and 27.9 µM (active); in experiment [2], 73.5 µM (active).

As for `OCCCC(F)(F)C(F)(F)C(F)(F)C(F)(F)C(F)(F)C(F)(F)C(F)(F)F`, in experiment [1], the AC50 is 52.1 µM (active) and 51.7 µM (active). For the same compound, in experiment [3], the compound was called inactive.

For the compound `O=C(OCCOCCOCCOC(=O)c1ccccc1)c1ccccc1`, the compound was classed as inactive in experiment [4].

With `O=C(Cl)C(F)(F)C(F)(F)C(F)(F)C(F)(F)C(F)(F)C(F)(F)C(F)(F)C(F)(F)F`, the AC50 in experiment [1] is 18.1 µM (active) and 22.1 µM (active); in experiment [2] it was 139 µM (active). In addition, the outcome in experiment [1] was inactive.

`O=C(O)C(F)(F)C(F)(F)C(F)(F)F`: the outcome in experiment [1] and in experiment [3] was inactive.

Turning to `O=C(CC(=O)C(F)(F)C(F)(F)F)C(F)(F)F`, the outcome in experiment [1] and in experiment [3] was inactive.

With `FC(F)(F)C(F)(F)CNCC(F)(F)C(F)(F)F`, in experiment [1], the outcome was inactive.

Turning to `CCN(Cc1cccc(S(=O)(=O)O)c1)c1ccc(C(=C2C=CC(=[N+](CC)Cc3cccc(S(=O)(=O)O)c3)C=C2)c2ccc(O)cc2S(=O)(=O)[O-])cc1`, in experiment [2], the concentration at half-maximal activity (AC50) was 66.1 µM (active). In experiment [4], the call was inactive.

As to `FC(F)(F)C(F)(F)C(F)(F)C(F)(F)C(F)(F)C(F)(F)CC1CO1` (centres undefined), the result in experiment [1] and in experiment [3] was inactive.

On to `CCCCC(CC)COP(=O)(O)OCC(CC)CCCC` (centres undefined), for which the AC50 was 987 nM (active) in experiment [1] and 100 µM (active) in experiment [2]. For the same compound, the result in experiment [1] was inactive.

On to `Cc1ccc(S(=O)(=O)OCC(F)(F)C(F)(F)C(F)(F)C(F)(F)C(F)(F)C(F)F)cc1`, for which, in experiment [1], the half-maximal activity concentration (AC50) was 7940 nM (active) and the result was inactive.

Regarding `N=C(N)C(F)(F)C(F)(F)C(F)(F)C(F)(F)C(F)(F)C(F)(F)C(F)(F)F`, the AC50 in experiment [1] is 45 µM (active) and 14.9 µM (active). Also, in experiment [3], the call was inactive.
